The panel holds about 83,000 compounds, 20% with a hit somewhere; the sample as a whole holds those more often.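 Note: values are percent growth. 100 is the growth of untreated cells, values between 100 and 0 indicate rising inhibition; between -100 and 0 indicates cell death.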 Activity calls are given as the source filed them. The calls were made as follows: active = growth percent below 10; inactive = the rest.

The test system of the first experiment is SW-620 colon. Nature of the experiment: NCI-60 one-dose screen, 48 h (100 = growth as untreated, 0 = no growth, -100 = all killed). The conditions noted are these: 10 µM unless noted.
For `CC(=O)O[C@]1(C(C)=O)CCC2C3C[C@H](C)C4=CC(=O)CC[C@]4(C)C3CC[C@@]21C` (stereo partly drawn), the growth is 112% (inactive).

As for `CC(=O)N1N=C(c2ccc(Nc3nc(Nc4ccc(F)cc4)nc(Nc4ccc(F)cc4)n3)cc2)CC1c1cccc([N+](=O)[O-])c1` (stereo not drawn), the growth was 96.9% (inactive).

With `Cc1occc1-c1n[nH]c(=S)n1N1C(=O)CSC1=S`, the growth is 94.8% (inactive).

Turning to `COc1cccc(-c2nn(-c3ccccc3)cc2-c2ccnc(NCCCNC(=O)c3ccccc3)c2)c1`, the growth is 39.7% (inactive).

On to `COc1cc(/C=N/Nc2ncc(-c3cc4cc5c(cc4o3)OCO5)s2)cc(OC)c1OC`, for which the growth is 55.4% (inactive).

On to `O=C(Nc1ccccc1Cl)Oc1ccc(-c2ccccc2)cc1`, for which the growth was 112% (inactive).

`COc1nc(N(C)O)nc(N(C)O)n1`: the growth was 34.6% (inactive).

Turning to `CCN1CCN(c2nc(C)cc(NCc3cc(Nc4ccnc5cc(Cl)ccc45)ccc3F)n2)CC1`, the growth is 11.5% (inactive).

`CCN(CC)c1nc(SCC(=O)Nc2nc3ccc(C)cc3s2)nc(-c2ccccc2)c1C#N`: the growth is 97.9% (inactive).

In the case of `Cn1c(-c2c(N)n(Cc3cccnc3)c3nc(C#N)c(C#N)nc23)nc2ccccc21`, the growth was 95.3% (inactive).

For the compound `Cc1cc(NCc2cc(Nc3ccnc4cc(Cl)ccc34)ccc2F)nc(Cl)n1`, the growth was 57% (inactive).

The test system of a further experiment is MCF7 breast. The description is as above. The conditions noted are these: 10 µM unless noted.
As to `COc1ccc2c(c1)C(=O)/C(=C/c1ccc(OCC(=O)Nc3nccs3)cc1)O2`, the growth was 59.8% (inactive).

As for `CN1C(=O)N(C)C2C1NN=c1s/c(=C\c3ccccc3)c(=O)n12` (stereo not drawn), the growth was 15.4% (inactive).

Consider `O=S(=O)(NCCCNc1cc(-c2c(-c3cccc(O)c3)nc3sccn23)ccn1)c1cccc(Cl)c1`, for which the growth is 55.5% (inactive).

`Cn1ccc2c(c1=O)C(=O)c1nccc3c1c-2nc1ccccc13`: the growth was -59.1% (active).

With `Cc1ccc(Cl)c(NS(=O)(=O)c2ccc(-c3cnc(C4CC4)o3)cc2)c1`, the growth is 12.4% (inactive).

Regarding `Cn1cc(-c2csc(-c3cccc(F)c3)n2)c2cccnc21`, the growth was -62% [100 µM] (active).

As to `CC(C)Sc1nc(NNC(N)=S)c(C#N)c(-c2ccc(F)cc2)n1`, the growth is 99.1% (inactive).

For `Cc1c(C(=O)OC(=NC2CCCCC2)NC2CCCCC2)sc2c1c(=O)nc1c(C#N)n[nH]n12`, the growth was 103% (inactive).

Turning to `C=C(C)[C@@H]1CC[C@]2(C(=O)NC3CCCCC3)CC[C@]3(C)[C@H](CC[C@@H]4[C@@]5(C)CCC(=O)C(C)(C)[C@@H]5CC[C@]43C)[C@@H]12`, the growth is 85.1% (inactive).

On to `Clc1cccc(Cl)c1C(Nc1nc2ccccc2s1)Nc1nc2ccccc2s1`, for which the growth was 91.3% (inactive).

`Cc1cc[c-]cc1.Fc1c[c-]c(-c2ccccn2)c(F)c1.[Pt+2].c1ccc(P(C[PH+](c2ccccc2)c2ccccc2)c2ccccc2)cc1`: the growth is 6.01% (active).

In the case of `O=C(O)c1ccc2c(c1)CCC2`, the growth was 100% (inactive).

Consider `C[C@H]1[C@H]2[C@H]3CC[C@@H]4[C@@]5(C)C/C(=C/c6ccco6)C(=O)C(C)(C)[C@@H]5CC[C@@]4(C)[C@]3(C)CC[C@]23CO[C@]1(C)[C@@H](C(=O)/C=C\c1ccco1)C3`, for which the growth is 88.8% (inactive).

On to `CCOC(=O)c1ccc(N2NC(=O)/C(=C/c3ccc([N+](=O)[O-])o3)C2=O)cc1`, for which the growth was 89.4% (inactive).

Regarding `COc1ccc(-c2cc(-c3ccc(Nc4nc(Nc5ccc(Cl)cc5)nc(Nc5ccc(Cl)cc5)n4)cc3)nc(N)c2C#N)cc1`, the growth was 32.4% (inactive).

As to `O=C1/C(=C/c2ccc(F)cc2)C=C(c2ccccc2)N1CCc1ccccc1`, the growth was 50.4% (inactive).

As for `O=c1c2c3c(sc2n2c(-c4cn(-c5ccccc5)nc4-c4ccc(Cl)cc4)nnc2n1Cc1ccccc1)CCCC3`, the growth was 75.4% (inactive).

`COC(=O)c1c2c(c[n+]([O-])c1C)C(=O)C=CC2=O`: the growth was -62% (active).

`Cc1ccc(-n2c(-c3ccccc3)c(-c3ccccc3)c3c(SCC(=O)n4[nH]c(N)cc4=O)ncnc32)cc1`: the growth is 86.7% (inactive).

In the case of `COc1cc(CCC[P+](c2ccccc2)(c2ccccc2)c2ccccc2)cc2c1OCO2`, the growth was 18.2% (inactive).

Consider `COc1cccc(-c2nc3sccn3c2-c2ccnc(NCCNS(=O)(=O)c3cccc(Cl)c3)c2)c1`, for which the growth was 43.2% (inactive).

On to `CC1=C([Se]CC(OC(=O)[C@@H](CO)NC(=O)OC(C)(C)C)C(=O)NC(C)(C)C)C(=O)c2ccccc2C1=O` (stereo partly drawn), for which the growth was -72.6% (active).

Consider `Cc1ccc(Cc2cnc(NC(=O)c3ccc4noc(-c5ccccc5)c4c3)s2)cc1`, for which the growth was 69.8% (inactive).

With `N#CC1=C(/N=C/c2ccccc2)Oc2c(ccc3ccccc23)C1c1ccccc1` (stereo not drawn), the growth is 14.6% (inactive).

Consider `CC/C=C1/C(=O)C=C[C@@H]1C/C=C\CCCC(=O)O`, for which the growth was 19.8% (inactive).

With `CC(=O)c1nc(Nc2ccc(C)cc2)sc1C`, the growth was 87.3% (inactive).

In the case of `CC(=O)O[C@]1(C(C)=O)CCC2C3C[C@H](C)C4=CC(=O)CC[C@]4(C)C3CC[C@@]21C` (stereo partly drawn), the growth is 90.1% (inactive).

Consider `CC(=O)N1N=C(c2ccc(Nc3nc(Nc4ccc(F)cc4)nc(Nc4ccc(F)cc4)n3)cc2)CC1c1cccc([N+](=O)[O-])c1` (stereo not drawn), for which the growth is 88.3% (inactive).

As to `Cc1occc1-c1n[nH]c(=S)n1N1C(=O)CSC1=S`, the growth was 94.4% (inactive).

Consider `COc1cccc(-c2nn(-c3ccccc3)cc2-c2ccnc(NCCCNC(=O)c3ccccc3)c2)c1`, for which the growth is 33.4% (inactive).

On to `COc1cc(/C=N/Nc2ncc(-c3cc4cc5c(cc4o3)OCO5)s2)cc(OC)c1OC`, for which the growth is 53.4% (inactive).

On to `O=C(Nc1ccccc1Cl)Oc1ccc(-c2ccccc2)cc1`, for which the growth is 110% (inactive).

On to `COc1nc(N(C)O)nc(N(C)O)n1`, for which the growth is 15% (inactive).

As to `CCN1CCN(c2nc(C)cc(NCc3cc(Nc4ccnc5cc(Cl)ccc45)ccc3F)n2)CC1`, the growth is 1.98% (active).

Turning to `CCN(CC)c1nc(SCC(=O)Nc2nc3ccc(C)cc3s2)nc(-c2ccccc2)c1C#N`, the growth was 85.1% (inactive).

Consider `Cn1c(-c2c(N)n(Cc3cccnc3)c3nc(C#N)c(C#N)nc23)nc2ccccc21`, for which the growth is 103% (inactive).

`Cc1cc(NCc2cc(Nc3ccnc4cc(Cl)ccc34)ccc2F)nc(Cl)n1`: the growth was 30% (inactive).

The values above are taken from PubChem BioAssay (NCI).
